From ChEMBL document CHEMBL1961873, “Compounds: GSK PKIS; Assays: Nanosyn kinase panel” (2012) come the findings set out here.

Several values for one entry are separate records, joined by “and”; a condition that tells them apart may be missing. Equal entries are not always repeated.

Sequence of Ribosomal protein S6 kinase alpha-3 (Homo sapiens) (P51812 whole entry): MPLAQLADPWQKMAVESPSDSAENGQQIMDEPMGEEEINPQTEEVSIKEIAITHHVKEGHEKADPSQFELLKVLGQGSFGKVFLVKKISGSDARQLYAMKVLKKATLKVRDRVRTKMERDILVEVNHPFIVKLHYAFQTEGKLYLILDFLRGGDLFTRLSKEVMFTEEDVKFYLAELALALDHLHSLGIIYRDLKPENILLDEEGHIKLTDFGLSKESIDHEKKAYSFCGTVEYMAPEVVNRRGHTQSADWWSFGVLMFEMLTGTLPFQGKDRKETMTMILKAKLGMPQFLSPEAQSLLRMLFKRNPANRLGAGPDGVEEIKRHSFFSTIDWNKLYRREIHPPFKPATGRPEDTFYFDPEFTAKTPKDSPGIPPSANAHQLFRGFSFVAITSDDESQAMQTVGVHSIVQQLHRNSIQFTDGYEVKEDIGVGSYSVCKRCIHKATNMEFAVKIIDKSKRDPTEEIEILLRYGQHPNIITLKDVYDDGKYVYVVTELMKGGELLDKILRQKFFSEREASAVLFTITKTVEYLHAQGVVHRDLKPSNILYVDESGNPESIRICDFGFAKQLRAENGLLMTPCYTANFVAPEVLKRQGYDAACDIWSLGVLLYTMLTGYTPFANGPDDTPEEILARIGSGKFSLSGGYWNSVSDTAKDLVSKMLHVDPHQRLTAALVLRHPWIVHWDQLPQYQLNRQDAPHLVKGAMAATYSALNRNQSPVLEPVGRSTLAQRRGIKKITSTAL

The first test concerns the target Ribosomal protein S6 kinase alpha-3 (Homo sapiens) (UniProt P51812). The following applies: at 0.1 µM.
With `c1cnn2ncc(-c3ccnc(NCCCN4CCOCC4)n3)c2c1`, the inhibition (as a rule, the change of the read-out against control, counted positive when it falls) is 0.98%.
Turning to `FC(F)(F)CNc1nccc(-c2cnn3ncccc23)n1`, the inhibition came to 1.65%.
Still for that read-out and setting: the result for `CCS(=O)(=O)c1ccc(OC)c(Nc2ncc(-c3cccc(F)c3)o2)c1` reads 1.12%.
Still for that read-out and setting: the result for `COc1ccc(Nc2ncc(-c3ccccc3)o2)cc1OC` reads 0.01%.
Same read-out and setting: the result for `Cc1nnc(-c2cccc(-c3ccc(C(=O)NCC4CC4)cc3)c2)o1` reads 1.25%; that for `COc1cc(N2CCN(C(C)C)CC2)ccc1Nc1nc(Nc2cccc3ncccc23)c2cc[nH]c2n1`, 1.66%; that for `Cn1c(-c2nonc2N)nc2cnccc21`, 3.58%.
Take `CC1=C(C(=O)Nc2ccc3[nH]nc(C)c3c2)C(c2ccc(C(F)(F)F)cc2)CC(=O)N1` (configuration not stated): the inhibition came to 1.64%.
For the molecule `CN1CCC(n2cnc(-c3ccc(F)cc3)c2-c2ccnc(NCCO)n2)CC1`, the inhibition was determined as 0.9%.
Consider `COc1cc(Nc2ncc(-c3ccccc3)o2)cc(OC)c1`, for which the inhibition turned out to be 1.01%.
Same read-out and setting: the result for `CC1=C(C(=O)Nc2ccc3[nH]ncc3c2)C(c2ccc(F)cc2)N=C(c2ccc(C(F)(F)F)nc2)N1` (configuration not stated) reads -0.02%; that for `Cc1ccc(-c2cc3c(NC(=O)C4CC4)ncnc3o2)cc1`, 1.27%.
Still for that read-out and setting: in the case of `O=C1Nc2ccccc2/C1=C1\CCc2cc(O)ccc21` it was 4.82%; in that of `CN(C)CCNC(=O)Nc1ccc(N(C)c2ccnc(Nc3ccc(CS(C)(=O)=O)cc3)n2)cc1`, 0.87%.
The same measure, in the same setting: the result for `CS(=O)(=O)CCNCc1ccoc1-c1ccc2ncnc(Nc3ccc(OCc4ccccc4)cc3)c2c1` reads -0.27%.
Consider `CS(=O)(=O)Nc1ccc(-c2ccc3c(NC(=O)C4CC4)n[nH]c3c2)cc1`, for which the inhibition was found to be 0.62%.
Still for that read-out and setting: in the case of `O=C(Nc1n[nH]c2nnc(-c3cccnc3)cc12)C1CC1` it was 0.41%; in that of `CC1(C)CC(n2cnc(-c3ccc(F)cc3)c2-c2ccnc(N)n2)CC(C)(C)N1`, 1.45%; in that of `CNC(=O)c1ncccc1Nc1nc(Nc2cc3c(cc2OC)CCCN3C(=O)CN(C)C)nc2[nH]ccc12`, 2.99%.
For the molecule `COc1cccc(-n2ncc3c(N/N=C/c4ccc(C(=O)NCCN(C)C)cc4)ncnc32)c1`, the inhibition is 0.89%.
On the same count and under the same terms, the result for `Cc1c2ccc(N(C)c3ccnc(Nc4cccc(S(N)(=O)=O)c4)n3)cc2nn1C` reads 1.97%.
Take `OCCCNc1nccc(-c2c(-c3ccc(F)cc3)nn3cc(C(F)(F)F)ccc23)n1`: the inhibition turned out to be 0.38%.
As to `COc1cccc(Nc2nccc(-c3cnn4ncccc34)n2)c1`, the inhibition was -0.39%.
On the same count and under the same terms, in the case of `O=C(O[C@H]1CN[C@H](C#Cc2cc3ncnc(Nc4ccc(OCc5cccc(F)c5)c(Cl)c4)c3s2)C1)N1CCOCC1` it was 1.55%; in that of `NS(=O)(=O)c1ccc(N/N=C2\C(=O)Nc3ccc(C(=O)NCc4ccncc4)cc32)cc1`, 2.2%.
The same measure, in the same setting: in the case of `CS(=O)(=O)CCNCc1ccc(-c2ccc3ncnc(Nc4ccc(OCc5ccccc5)cc4)c3c2)o1` it was 2.27%; in that of `CCOc1ccc2c(-c3ccnc(Nc4cc(OC)cc(C(F)(F)F)c4)n3)cnn2n1`, -0.09%.
The same measure, in the same setting: in the case of `Nc1nonc1-c1nc2cnccc2n1C1CC1` it was 46.1% and 47%; in that of `CCN1CCC(C(=O)Nc2n[nH]c3nnc(-c4cccc(F)c4F)cc23)CC1`, 1.06%; in that of `CS(=O)(=O)CCNCc1ccc(-c2ccc3ncnc(Nc4ccc(OCc5cccc(C(F)(F)F)c5)cc4)c3c2)o1`, -0.35%.
In the case of `Nc1nccc(-c2c(-c3ccc(F)cc3)ncn2C2CCNCC2)n1`, the inhibition is -1.12% and 0.34%.

A further test has the same target. The following applies: at 1 µM.
As for `c1cnn2ncc(-c3ccnc(NCCCN4CCOCC4)n3)c2c1`, the inhibition amounted to 2.86%.
The same measure, in the same setting: in the case of `FC(F)(F)CNc1nccc(-c2cnn3ncccc23)n1` it was 2.69%; in that of `CCS(=O)(=O)c1ccc(OC)c(Nc2ncc(-c3cccc(F)c3)o2)c1`, 13.6%.
For `COc1ccc(Nc2ncc(-c3ccccc3)o2)cc1OC`, the inhibition turned out to be 2.14%.
On the same count and under the same terms, in the case of `Cc1nnc(-c2cccc(-c3ccc(C(=O)NCC4CC4)cc3)c2)o1` it was 1.76%; in that of `COc1cc(N2CCN(C(C)C)CC2)ccc1Nc1nc(Nc2cccc3ncccc23)c2cc[nH]c2n1`, 5.2%.
Same read-out and setting: in the case of `Cn1c(-c2nonc2N)nc2cnccc21` it was 23%; in that of `CC1=C(C(=O)Nc2ccc3[nH]nc(C)c3c2)C(c2ccc(C(F)(F)F)cc2)CC(=O)N1` (configuration not stated), 17.2%.
On to `CN1CCC(n2cnc(-c3ccc(F)cc3)c2-c2ccnc(NCCO)n2)CC1`, for which the inhibition is 3.09%.
Take `COc1cc(Nc2ncc(-c3ccccc3)o2)cc(OC)c1`: the inhibition was determined as 2.61%.
On the same count and under the same terms, the result for `CC1=C(C(=O)Nc2ccc3[nH]ncc3c2)C(c2ccc(F)cc2)N=C(c2ccc(C(F)(F)F)nc2)N1` (configuration not stated) reads 2.71%; that for `Cc1ccc(-c2cc3c(NC(=O)C4CC4)ncnc3o2)cc1`, 2.17%; that for `O=C1Nc2ccccc2/C1=C1\CCc2cc(O)ccc21`, 27%.
Same read-out and setting: the result for `CN(C)CCNC(=O)Nc1ccc(N(C)c2ccnc(Nc3ccc(CS(C)(=O)=O)cc3)n2)cc1` reads 2.03%.
Take `CS(=O)(=O)CCNCc1ccoc1-c1ccc2ncnc(Nc3ccc(OCc4ccccc4)cc3)c2c1`: the inhibition was -0.04%.
Same read-out and setting: in the case of `CS(=O)(=O)Nc1ccc(-c2ccc3c(NC(=O)C4CC4)n[nH]c3c2)cc1` it was 0.96%; in that of `O=C(Nc1n[nH]c2nnc(-c3cccnc3)cc12)C1CC1`, 0.86%; in that of `CC1(C)CC(n2cnc(-c3ccc(F)cc3)c2-c2ccnc(N)n2)CC(C)(C)N1`, 2.77%.
For the molecule `CNC(=O)c1ncccc1Nc1nc(Nc2cc3c(cc2OC)CCCN3C(=O)CN(C)C)nc2[nH]ccc12`, the inhibition is 14.5%.
Still for that read-out and setting: the result for `COc1cccc(-n2ncc3c(N/N=C/c4ccc(C(=O)NCCN(C)C)cc4)ncnc32)c1` reads 5.65%.
With `Cc1c2ccc(N(C)c3ccnc(Nc4cccc(S(N)(=O)=O)c4)n3)cc2nn1C`, the inhibition was 3.86%.
In the case of `OCCCNc1nccc(-c2c(-c3ccc(F)cc3)nn3cc(C(F)(F)F)ccc23)n1`, the inhibition turned out to be 1.08%.
Same read-out and setting: the result for `COc1cccc(Nc2nccc(-c3cnn4ncccc34)n2)c1` reads 2.48%; that for `O=C(O[C@H]1CN[C@H](C#Cc2cc3ncnc(Nc4ccc(OCc5cccc(F)c5)c(Cl)c4)c3s2)C1)N1CCOCC1`, 5.86%.
On the same count and under the same terms, the result for `NS(=O)(=O)c1ccc(N/N=C2\C(=O)Nc3ccc(C(=O)NCc4ccncc4)cc32)cc1` reads 6.7%.
The same measure, in the same setting: in the case of `CS(=O)(=O)CCNCc1ccc(-c2ccc3ncnc(Nc4ccc(OCc5ccccc5)cc4)c3c2)o1` it was 2.78%; in that of `CCOc1ccc2c(-c3ccnc(Nc4cc(OC)cc(C(F)(F)F)c4)n3)cnn2n1`, -1.49%; in that of `Nc1nonc1-c1nc2cnccc2n1C1CC1`, 79% and 75.8%.
`CCN1CCC(C(=O)Nc2n[nH]c3nnc(-c4cccc(F)c4F)cc23)CC1`: the inhibition was determined as 2.16%.
As for `CS(=O)(=O)CCNCc1ccc(-c2ccc3ncnc(Nc4ccc(OCc5cccc(C(F)(F)F)c5)cc4)c3c2)o1`, the inhibition turned out to be 3.53%.
Still for that read-out and setting: in the case of `Nc1nccc(-c2c(-c3ccc(F)cc3)ncn2C2CCNCC2)n1` it was 0.29% and 1.05%.
